Among the test systems are EGFR(G719S); EGFR(L747-T751del,Sins); EGFR(L858R); EGFR(L858R,T790M); EGFR(L861Q); EGFR(S752-I759del); EGFR(T790M); EGFR.
Common to all, as to settings: Compound Concentration (nM):1000
Assay [1] relates to EGFR(L747-E749del, A750P).
Assay [2] concerns EGFR(L747-S752del, P753S).

Structures are written as SMILES.

The values that follow come from publication PMC7826789 (International Journal of Molecular Sciences, 2021).
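Note: KINOMEscan scanMAX binding as percent activity remaining versus control; lower means stronger binding.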

For the molecule `COc1cc2ncnc(Nc3ccc4c(cnn4Cc4ccccc4)c3)c2cc1OC.Cl` [GW282449A], the “Percent Control” value in the assay with EGFR(G719S) was 1.4%; in assay [1], 11%; in assay [2] it was 3.4%; with EGFR(L747-T751del,Sins) it was 5.2%; with EGFR(L858R), 0.9%; in the assay with EGFR(L858R,T790M), 78%. In addition, the “Percent Control” value in the assay on EGFR(L861Q) amounted to 0%; in the assay with EGFR(S752-I759del) it was 78%; with EGFR(T790M), 7.2%; in the assay on EGFR, 4.4%.
With `CC1=C(C(=O)Nc2ccc3[nH]ncc3c2)C(c2ccc3ccccc3c2)CC(=O)N1` (stereo not shown) [GSK270822A], the “Percent Control” value is 100% with EGFR(G719S); 100% in assay [1]; 100% in [2]; 100% in the assay on EGFR(L747-T751del,Sins); 100% in the assay on EGFR(L858R); 55% in the assay with EGFR(L858R,T790M). The “Percent Control” value is 83% in the assay with EGFR(L861Q), 100% with EGFR(S752-I759del), 56% in the assay with EGFR(T790M) and 100% in the assay with EGFR.
As to `C/C(Nc1ccc(S(N)(=O)=O)cc1)=C1/C(=O)Nc2ccccc21` [GW335962X], the “Percent Control” value is 63% in the assay with EGFR(G719S); 93% in [1]; 82% in [2]; 100% with EGFR(L747-T751del,Sins); 100% with EGFR(L858R); 95% with EGFR(L858R,T790M). In addition, the “Percent Control” value was 68% in the assay on EGFR(L861Q), 100% with EGFR(S752-I759del), 74% in the assay on EGFR(T790M) and 100% in the assay with EGFR.
As for `CN(C)CCNC(=O)Nc1ccc(N(C)c2ccnc(Nc3ccc(CS(C)(=O)=O)cc3)n2)cc1.Cl` [GW830900A], the “Percent Control” value is reported as 97% in the assay on EGFR(G719S); 73% in [1]; 79% in assay [2]; 100% in the assay with EGFR(L747-T751del,Sins); 83% with EGFR(L858R); 60% in the assay on EGFR(L858R,T790M). The “Percent Control” value in the assay with EGFR(L861Q) was found to be 100%; in the assay on EGFR(S752-I759del), 100%; in the assay with EGFR(T790M), 64%; with EGFR, 95%.
For `COc1cccc(-c2c[nH]c3c(N/N=C/c4ccncc4)ncnc23)c1` [GW814408X], the “Percent Control” value in the assay on EGFR(G719S) is 32%; in assay [1], 18%; in [2], 16%; in the assay on EGFR(L747-T751del,Sins), 35%; with EGFR(L858R), 23%; with EGFR(L858R,T790M), 30%. Moreover, the “Percent Control” value came to 41% with EGFR(L861Q), 41% with EGFR(S752-I759del), 53% in the assay on EGFR(T790M) and 30% with EGFR.
`COc1cc(/C=N/Nc2ncnc3[nH]ncc23)ccc1O` [GW578748X]: the “Percent Control” value in the assay with EGFR(G719S) is reported as 62%; in assay [1] it was 78%; in assay [2] it was 100%; in the assay on EGFR(L747-T751del,Sins), 78%; with EGFR(L858R), 90%; in the assay with EGFR(L858R,T790M), 72%. Also, the “Percent Control” value is reported as 64% with EGFR(L861Q), 86% in the assay with EGFR(S752-I759del), 48% in the assay on EGFR(T790M) and 75% in the assay on EGFR.
Turning to `COc1cc2ncn(-c3cc(O[C@H](C)c4ccccc4Cl)c(C(N)=O)s3)c2cc1OC` [GSK237701A], the “Percent Control” value in the assay with EGFR(G719S) came to 69%; in [1], 100%; in assay [2], 86%; in the assay on EGFR(L747-T751del,Sins) it was 87%; in the assay with EGFR(L858R), 100%; in the assay with EGFR(L858R,T790M), 79%. In addition, the “Percent Control” value in the assay on EGFR(L861Q) turned out to be 97%; in the assay on EGFR(S752-I759del) it was 100%; in the assay on EGFR(T790M) it was 75%; with EGFR, 100%.
Take `Nc1ncnc2occ(-c3ccc(NC(=O)Nc4cc(C(F)(F)F)ccc4F)cc3)c12` [GW770249X]: the “Percent Control” value turned out to be 87% in the assay on EGFR(G719S); 88% in [1]; 93% in assay [2]; 100% in the assay with EGFR(L747-T751del,Sins); 100% in the assay on EGFR(L858R); 96% in the assay with EGFR(L858R,T790M). Moreover, the “Percent Control” value amounted to 79% with EGFR(L861Q), 89% with EGFR(S752-I759del), 80% in the assay with EGFR(T790M) and 100% with EGFR.
With `COc1cc(N2CCN(C(C)C)CC2)ccc1Nc1nc(Nc2ccc(F)cc2C(=O)NC[C@@H](O)CO)c2cc[nH]c2n1` [GSK1392956A], the “Percent Control” value with EGFR(G719S) is recorded as 87%; in assay [1] it was 83%; in assay [2] it was 71%; in the assay on EGFR(L747-T751del,Sins), 94%; in the assay on EGFR(L858R), 73%; in the assay with EGFR(L858R,T790M), 7.6%. For the same molecule, the “Percent Control” value in the assay with EGFR(L861Q) is listed as 60%; in the assay with EGFR(S752-I759del), 86%; in the assay with EGFR(T790M), 4.4%; in the assay on EGFR it was 76%.
In the case of `Cl.O=S1CCN(Cc2ccc(-c3ccc4ncnc(Nc5ccc(OCc6ccccc6)c(F)c5)c4c3)o2)CC1` [GW576924A], the “Percent Control” value in the assay with EGFR(G719S) was 2.2%; in [1] it was 1.3%; in assay [2] it was 5.9%; with EGFR(L747-T751del,Sins), 42%; in the assay with EGFR(L858R), 0.3%; in the assay on EGFR(L858R,T790M), 100%. Moreover, the “Percent Control” value is on record as 0% in the assay with EGFR(L861Q), 1.4% in the assay on EGFR(S752-I759del), 46% in the assay on EGFR(T790M) and 0.5% in the assay with EGFR.
Turning to `COc1ccc(COc2ccc(Cc3cnc(N)nc3N)cc2OC)cc1` [GW632580X], the “Percent Control” value amounted to 61% in the assay on EGFR(G719S); 100% in assay [1]; 75% in assay [2]; 99% in the assay on EGFR(L747-T751del,Sins); 86% in the assay on EGFR(L858R); 98% with EGFR(L858R,T790M). Besides, the “Percent Control” value in the assay on EGFR(L861Q) is given as 61%; in the assay on EGFR(S752-I759del) it was 85%; with EGFR(T790M) it was 69%; in the assay on EGFR, 92%.
Take `Cl.O=C(Nc1ccc(Oc2ccc3[nH]c(NC(=O)c4ccccc4)nc3c2)cc1)Nc1cc(C(F)(F)F)ccc1F` [GW709042A]: the “Percent Control” value in the assay with EGFR(G719S) is reported as 57%; in [1] it was 100%; in assay [2], 91%; in the assay with EGFR(L747-T751del,Sins) it was 82%; in the assay on EGFR(L858R), 100%; in the assay with EGFR(L858R,T790M), 93%. Moreover, the “Percent Control” value in the assay on EGFR(L861Q) came out at 60%; with EGFR(S752-I759del), 87%; with EGFR(T790M) it was 82%; in the assay with EGFR, 100%.
As for `C[C@@H](Oc1cc(-n2cnc3ccc(OC4CCN(C)CC4)cc32)sc1C(N)=O)c1ccccc1Cl` [GSK579289A], the “Percent Control” value was found to be 59% in the assay on EGFR(G719S); 58% in [1]; 100% in assay [2]; 100% with EGFR(L747-T751del,Sins); 79% in the assay on EGFR(L858R); 85% with EGFR(L858R,T790M). The “Percent Control” value with EGFR(L861Q) is recorded as 64%; in the assay with EGFR(S752-I759del) it was 66%; in the assay with EGFR(T790M) it was 62%; in the assay with EGFR, 75%.
As for `NS(=O)(=O)c1ccc(N/N=C2\C(=O)Nc3ccc(Cl)cc32)cc1` [GW280670X], the “Percent Control” value (in the assay on EGFR(G719S); in assay [1]; in assay [2]; in the assay on EGFR(L747-T751del,Sins); in the assay with EGFR(L858R); in the assay with EGFR(L858R,T790M)) was 100% each time. Also, the “Percent Control” value is given as 87% with EGFR(L861Q), 87% in the assay on EGFR(S752-I759del), 100% in the assay with EGFR(T790M) and 100% with EGFR.
For `CC(C)COC(=O)c1ccc2c(c1)/C(=C/Nc1ccc(S(N)(=O)=O)cc1)C(=O)N2` [GW416981X], the “Percent Control” value in the assay on EGFR(G719S) stood at 32%; in [1], 62%; in assay [2] it was 48%; in the assay on EGFR(L747-T751del,Sins), 60%; in the assay on EGFR(L858R), 15%; in the assay on EGFR(L858R,T790M), 100%. The “Percent Control” value in the assay with EGFR(L861Q) is 8.8%; in the assay with EGFR(S752-I759del), 100%; in the assay on EGFR(T790M), 95%; in the assay on EGFR, 13%.
Regarding `Cl.O=C(Nc1ccc(Oc2ccc3[nH]c(NC(=O)c4ccco4)nc3c2)cc1)Nc1cc(C(F)(F)F)ccc1F` [GW683134A], the “Percent Control” value in the assay on EGFR(G719S) is recorded as 92%; in [1] it was 69%; in assay [2] it was 78%; in the assay on EGFR(L747-T751del,Sins), 100%; in the assay with EGFR(L858R), 91%; in the assay on EGFR(L858R,T790M) it was 100%. The “Percent Control” value in the assay with EGFR(L861Q) stood at 89%; in the assay with EGFR(S752-I759del), 97%; in the assay with EGFR(T790M), 84%; in the assay with EGFR it was 92%.
As for `COc1ccccc1-c1cc(/C=C2\C(=O)Nc3ncc(Br)cc32)cc(Br)c1O` [GW442130X], the “Percent Control” value with EGFR(G719S) amounted to 100%; in [1], 100%; in assay [2] it was 88%; in the assay with EGFR(L747-T751del,Sins) it was 100%; in the assay on EGFR(L858R), 100%; in the assay with EGFR(L858R,T790M), 85%. Further, the “Percent Control” value with EGFR(L861Q) turned out to be 100%; in the assay with EGFR(S752-I759del), 100%; with EGFR(T790M), 72%; in the assay with EGFR, 100%.
For the molecule `O=C1Nc2ccc(C(=O)c3ccco3)cc2C1=Cc1cc(Cl)c(O)c(Cl)c1` [GW406108X], the “Percent Control” value in the assay on EGFR(G719S) came to 58%; in assay [1], 100%; in [2] it was 94%; in the assay on EGFR(L747-T751del,Sins) it was 91%; with EGFR(L858R) it was 100%; with EGFR(L858R,T790M), 92%. Also, the “Percent Control” value is 57% in the assay on EGFR(L861Q), 81% in the assay with EGFR(S752-I759del), 77% in the assay on EGFR(T790M) and 100% in the assay with EGFR.
As to `CCS(=O)(=O)c1ccc(OC)c(Nc2ncc(-c3cccc(OC)c3)o2)c1` [GW580509X], the “Percent Control” value in the assay on EGFR(G719S) was 98%; in assay [1], 65%; in assay [2], 85%; in the assay on EGFR(L747-T751del,Sins), 100%; in the assay on EGFR(L858R), 80%; in the assay with EGFR(L858R,T790M), 100%. Besides, the “Percent Control” value with EGFR(L861Q) is 81%; in the assay with EGFR(S752-I759del) it was 95%; in the assay with EGFR(T790M), 89%; in the assay with EGFR, 83%.
